The values below come from PubChem BioAssay.

In general, AC50 refers to the midpoint of the concentration-response curve, whichever way the signal moves. The term IC50 denotes the concentration needed to halve the response being measured. Usually viability stands for a read-out of living cells in per cent, often relative to untreated cells.

Records with an inconclusive call do not appear. The source made the active and inactive calls.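 How the source made its calls, unless noted: active means normalized viability below 100% at a tested concentration; inactive means the rest.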

Assay [1] in a line: growth inhibition of DIPG glioma cells, dose response, cell-based, SU-DIPG-XVII, MIPE5.0, CellTiter-Glo, qHTS (AID 1347060; cut-off not given, nearly all actives have AC50 up to about 26 µM;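 on AC50: cells exposed to compound for 48 hours before viability readout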). The settings on record: SU-DIPG-XVII viability, CellTiter-Glo ATP luminescence. For orientation: In ATP-based viability assays light output follows the ATP content of the culture.
Assay [2] in a line: growth inhibition of DIPG glioma cells, dose response, cell-based, SU-DIPG-XIII, MIPE4.0, CellTiter-Glo, qHTS (AID 1347061; cut-off not given, nearly all actives have AC50 up to about 37 µM;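 further: cells exposed to compound for 48 hours before readout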). The settings on record: SU-DIPG-XIII viability, CellTiter-Glo ATP luminescence.
Assay [3] can be described thus: growth inhibition of DIPG glioma cells, dose response, cell-based, JHH-DIPG-1, MIPE4.0, CellTiter-Glo, qHTS (AID 1347062; cut-off not given, nearly all actives have AC50 up to about 27 µM;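 on AC50: cells exposed to compound for two days before readout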). The following applies: JHH-DIPG-1 viability, CellTiter-Glo ATP luminescence.
Assay [4] in a line: growth inhibition of DIPG glioma cells, dose response, cell-based, SU-DIPG-IV, MIPE4.0, CellTiter-Glo, qHTS (AID 1347063; cut-off not given, nearly all actives have AC50 up to about 30 µM;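 further: compound exposure lasted 48 hours before the viability readout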). The settings on record: SU-DIPG-IV viability, CellTiter-Glo ATP luminescence.
The nature of assay [5]: growth inhibition of DIPG glioma cells, dose response, cell-based, SU-DIPG-XIII, MIPE5.0, CellTiter-Glo, qHTS (AID 1347064; cut-off not given, nearly all actives have AC50 up to about 23 µM;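 on AC50: cells exposed to compound for 48 hours before the viability read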). The following applies: SU-DIPG-XIII viability, CellTiter-Glo ATP luminescence.
Assay [6] can be described thus: viability loss in pontine glioma line – cell-based, SU-DIPG-XXV, MIPE5.0, CellTiter-Glo, qHTS, dose response (AID 1347065; cut-off not given, nearly all actives have AC50 up to about 26 µM;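 further: cells exposed to compound for 48 hours before ATP readout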). The following applies: CellTiter-Glo ATP luminescence.
Assay [7] in a line: SU-DIPG-VI glioma cell viability, MIPE4.0 library, CellTiter-Glo luminescence, qHTS (AID 1347066; cut-off not given, nearly all actives have AC50 up to about 30 µM;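 further: cells exposed to compound for 48 hours before readout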). The following applies: CellTiter-Glo ATP luminescence.
Assay [8] is described as follows: JHH-DIPG-1 glioma cell viability, MIPE5.0 library, CellTiter-Glo luminescence, qHTS (AID 1347067; cut-off not given, nearly all actives have AC50 up to about 26 µM;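 further: cells exposed to compound for 48 hours before readout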). The settings on record: JHH-DIPG-1 glioma viability, CellTiter-Glo ATP luminescence.
Assay [9] in a line: SU-DIPG-XXV glioma cell viability, MIPE5.0 library, qHTS (AID 1347068; cut-off not given, nearly all actives have IC50 up to about 30 µM;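 on IC50: cells exposed to compound for 48 hours before viability readout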).
A short description of assay [10]: sensitizers of A549 cells to miR-34 induction, primary screen, imaging, A549 dox-inducible miR-34, nuclei and caspase counts (AID 1347080;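 active means compounds whose cell count with miR-34 switched on is under 0.7 times the count with it off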). The settings on record: A549 miR-34 inducible, Hoechst nuclei count, 48 h.
Assay [11] can be described thus: modifiers of HSF1 nuclear foci, imaging, Selleck Cancer Library (AID 1347162; in the data active means plate-normalised HSF1 focus index below about 0.46). The settings on record: human cells, at 10 µM; SSMD: measured here: HSF1 foci SSMD mean; cell count: measured here: cell number; plate-normalised HSF1 focus index: stronger effect = lower value.
A short description of assay [12]: survival rescue of mitochondrial mutant cells in low glucose, primary screen, MELAS cybrids, Rieske KO mouse fibroblasts, CellTiter-Glo (AID 1508586;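 active means mean z-score across replicates of 1.96 or higher in either the MELAS or the Rieske mutant cell line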;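 further: z relative to plate mean and SD of compound and empty wells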).
The nature of assay [13]: ovarian cancer cell viability with rucaparib, profiling panel, oncology-focused library, rucaparib conditional (AID 1508598). The following applies: patient-derived ovarian cancer cells, CellTiter-Glo viability, 144 h, stronger effect = lower value.

Turning to `Cc1ccc(C(=O)Nc2ccc(CN3CCN(C)CC3)c(C(F)(F)F)c2)cc1C#Cc1cnc2cccnn12`, the AC50 is 0.59 µM (active) in [1]; 0.418 µM (active) in [2]; 6.62 µM (active) in [3]; 1.18 µM (active) in [4]; 0.661 µM (active) in assay [5]; 0.833 µM (active) in assay [6]. The AC50 in assay [7] was 8.33 µM (active); in [8], 2.35 µM (active). Besides, the IC50 in assay [9] is 2.95 µM (active). Further, the fold change in assay [10] (stronger effect = lower value, cell number ratio, induced over uninduced) was 1.36 (inactive); in [10] (measured here: relative caspase fold change +Dox/-Dox) it was 1.05. For the same molecule, the cell count was found to be 814 in assay [10] (measured here: total cells with miR-34 induction, stronger effect = lower value); 597 in assay [10] (measured here: total cells without miR-34 induction); 7680 in [11]. The same molecule showed an SSMD in assay [11] of 1.5. The plate-normalised HSF1 focus index in assay [11] is 1.09 (inactive). For the same molecule, the z-score is 1.37 (inactive) in assay [12] (MELAS cybrid survival, CellTiter-Glo 48 h, stronger effect = higher value) and -2.78 in assay [12] (Rieske KO mouse fibroblast survival, CellTiter-Glo 72 h). The viability in assay [13] (at 0.000305 µM, OCI-C5x cells, with rucaparib 10 µM, 100% = cells with rucaparib alone) was 94.7% (active); in assay [13] (at 0.000305 µM, OCI-C5x cells, without rucaparib), 114% (inactive); in assay [13] (at 0.000305 µM, OCI-P5x cells, with rucaparib 20 µM, 100% = cells with rucaparib alone), 108% (inactive); in [13] (at 0.000305 µM, OCI-P5x cells, without rucaparib) it was 114% (inactive); in [13] (at 0.00122 µM, OCI-C5x cells, with rucaparib 10 µM, 100% = cells with rucaparib alone) it was 98% (active); in [13] (at 0.00122 µM, OCI-C5x cells, without rucaparib), 122% (inactive). For the same molecule, the viability in assay [13] (at 0.00122 µM, OCI-P5x cells, with rucaparib 20 µM, 100% = cells with rucaparib alone) is 103% (inactive); in assay [13] (at 0.00122 µM, OCI-P5x cells, without rucaparib), 111% (inactive); in assay [13] (at 0.00488 µM, OCI-C5x cells, with rucaparib 10 µM, 100% = cells with rucaparib alone), 104% (inactive); in assay [13] (at 0.00488 µM, OCI-C5x cells, without rucaparib), 130% (inactive); in [13] (at 0.00488 µM, OCI-P5x cells, with rucaparib 20 µM, 100% = cells with rucaparib alone), 97% (active); in [13] (at 0.00488 µM, OCI-P5x cells, without rucaparib), 107% (inactive). Moreover, the viability was 95.2% (active) in assay [13] (at 0.0195 µM, OCI-C5x cells, with rucaparib 10 µM, 100% = cells with rucaparib alone); 127% (inactive) in [13] (at 0.0195 µM, OCI-C5x cells, without rucaparib); 102% (inactive) in [13] (at 0.0195 µM, OCI-P5x cells, with rucaparib 20 µM, 100% = cells with rucaparib alone); 89.9% (active) in [13] (at 0.0195 µM, OCI-P5x cells, without rucaparib); 94.7% (active) in assay [13] (at 0.0781 µM, OCI-C5x cells, with rucaparib 10 µM, 100% = cells with rucaparib alone); 117% (inactive) in assay [13] (at 0.0781 µM, OCI-C5x cells, without rucaparib). The viability was 88.1% (active) in [13] (at 0.0781 µM, OCI-P5x cells, with rucaparib 20 µM, 100% = cells with rucaparib alone); 111% (inactive) in assay [13] (at 0.0781 µM, OCI-P5x cells, without rucaparib); 93.2% (active) in assay [13] (at 0.313 µM, OCI-C5x cells, with rucaparib 10 µM, 100% = cells with rucaparib alone); 118% (inactive) in assay [13] (at 0.313 µM, OCI-C5x cells, without rucaparib); 44.4% (active) in assay [13] (at 0.313 µM, OCI-P5x cells, with rucaparib 20 µM, 100% = cells with rucaparib alone); 77.9% (active) in assay [13] (at 0.313 µM, OCI-P5x cells, without rucaparib). Further, the viability in assay [13] (at 1.25 µM, OCI-C5x cells, with rucaparib 10 µM, 100% = cells with rucaparib alone) was 58.9% (active); in assay [13] (at 1.25 µM, OCI-C5x cells, without rucaparib) it was 116% (inactive); in [13] (at 1.25 µM, OCI-P5x cells, with rucaparib 20 µM, 100% = cells with rucaparib alone), 24.3% (active); in [13] (at 1.25 µM, OCI-P5x cells, without rucaparib), 28.1% (active); in assay [13] (at 5 µM, OCI-C5x cells, with rucaparib 10 µM, 100% = cells with rucaparib alone) it was 2.01% (active); in assay [13] (at 5 µM, OCI-C5x cells, without rucaparib) it was 3.5% (active). Moreover, the viability in assay [13] (at 5 µM, OCI-P5x cells, with rucaparib 20 µM, 100% = cells with rucaparib alone) is 8.21% (active); in assay [13] (at 5 µM, OCI-P5x cells, without rucaparib) it was 6.01% (active).
For the molecule `CC(C)(O)[C@H]1CC[C@@](C)([C@H]2[C@@H](O)C[C@@]3(C)[C@@H]4C[C@H](O[C@@H]5O[C@H](CO)[C@@H](O)[C@H](O)[C@H]5O)[C@H]5C(C)(C)[C@@H](O[C@@H]6OC[C@@H](O)[C@H](O)[C@H]6O)CC[C@@]56C[C@@]46CC[C@]23C)O1`, the molecule was called inactive in [1], in [2], in [3], in assay [4], in [5] and in assay [6]. Further, the outcome in assay [7], in assay [8] and in assay [9] was inactive.
With `O=C1NC(=O)/C(=C/c2ccc3nccc(-c4ccncc4)c3c2)S1`, the AC50 in assay [1] was 1.18 µM (active); in [2], 0.743 µM (active); in assay [3], 1.05 µM (active); in assay [4], 0.0833 µM (active); in assay [5], 1.48 µM (active); in assay [6], 0.468 µM (active). Further, the AC50 in assay [7] was 0.264 µM (active); in [8], 1.48 µM (active). Also, the IC50 in [9] is 1.32 µM (active).
On to `CC(=O)NCC(=O)N1[C@@H]2CC[C@H]1c1ccc(Nc3ncc(C(F)(F)F)c(NC4CCC4)n3)cc12`, for which the AC50 is 0.417 µM (active) in assay [1]; 1.66 µM (active) in assay [2]; 5.9 µM (active) in [3]; 1.87 µM (active) in assay [4]; 0.661 µM (active) in [5]; 0.186 µM (active) in assay [6]. For the same molecule, the AC50 in assay [7] is 2.64 µM (active); in assay [8], 1.86 µM (active). The IC50 in [9] was 0.833 µM (active).
